# Assay outcomes (PubChem BioAssay)
# This is one part of a sample in which hits are shown more often than they occur.
# Tg IFNy HTS = T. gondii growth inhibition under IFN-gamma; Toxoplasma gondii growth in IFN-gamma-treated host cells; active compounds read low; activity change, negative = inhibition, % (test concentration not listed); actives 3.8% (n = 69,000); in the data active means activity change below about -70%, passing the limit was not always enough;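 further: host cells are HeLa cells infected with Toxoplasma gondii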
# The depositor's hits bear a star; ! = a repeat was not active.
SMILES,Tg IFNy HTS
Cc1oc(C2CCN(C(=O)c3ccsc3)CC2)nc1C(=O)N1CCSCC1,-2
COc1ccc(C)cc1-c1noc([C@H]2CCCO2)n1,6
Nc1nc(CSCc2ccco2)nc(N2CCCCC2)n1,14
O=C(Nc1ccc(Cl)cc1)c1c(O)c2ccccc2n(-c2ccccc2)c1=O,43
O=C(NCCCn1ccnc1)Nc1c[nH]c2cc(Cl)ccc2c1=O,306
NS(=O)(=O)c1ccc(NC(=O)CSc2ncn(-c3ccccc3)n2)cc1,5
CC1CCN(C(=O)c2cc3cccnc3n(Cc3ccc(F)cc3)c2=O)CC1,15
Cc1cc(=O)oc2c(O)c(O)ccc12,7
CN(C)c1nc(-c2ccncc2)nc2c1CCN(C(=O)c1cnccn1)C2,-13
COCCN(C(=O)C(F)(F)F)C(C(=O)NC1CCCC1)c1cccs1 (stereo unspecified),4
COCC(=O)N1[C@H](C#N)[C@H](c2ccccc2-c2ccccc2F)[C@H]1CO,-3
COc1ccc(-c2nc(Cn3nnc(-c4nc(-c5ccccc5Cl)no4)c3C)c(C)o2)cc1,-4
OC1(C(F)(F)F)CC(c2cccs2)=NO1 (stereo unspecified),-61
O=C(c1nc(Nc2ccc(F)cc2)c2ccccc2n1)N1CCCCCC1,-40
CN1CCN(CC#N)C(=O)C12CCN(C(=O)c1cnccn1)CC2,-12
CCN1c2cc(C)ccc2-n2cccc2C12CCN(S(=O)(=O)c1ccc(OC)c(Cl)c1)CC2,-100*
Cc1ccccc1NC(=O)c1ccc2ccc(N3CCN(C)CC3)n2c1,-2
CC1CCN(S(=O)(=O)c2ccc3c(c2)CCC(=O)N3CC(=O)NCc2ccccc2)CC1,-11
COc1cccc(-c2nc3c(s2)CN(S(=O)(=O)c2ccc(C)c(C)c2)CC3)c1,-104*
COCCN1C(=O)CCc2cc(NS(=O)(=O)c3ccc(OC)cc3)ccc21,-7
CC(=O)OCC(=O)[C@H]1CC[C@H]2[C@@H]3CC=C4C[C@@H](O)CC[C@]4(C)[C@H]3CC[C@]12C,-35
Cc1ccc(Nc2nc(C(=O)Nc3ccc(F)cc3C)nc3ccccc23)cc1,59
C=CCOc1ccc(C(=O)N2CCC(=O)NCC2C)cc1OCC (stereo unspecified),2
CCc1ccccc1OC[C@@H](O)CN[C@H]1CCCc2ccccc21,-80*!
Cc1ccc(S(=O)(=O)Oc2cc(=O)n(C)c3c2c(=O)n(C)c(=O)n3C)cc1,50
SMILES,Tg IFNy HTS
Cc1nc(-c2ccc(Cl)cc2)cs1,-1
COc1ccc(O)c(N)c1,36
Fc1cccc(CN2CCN(Cc3ccc(-c4ccccc4)nc3)CC2)c1,0
O=C(c1ccccc1)c1cc(C(=O)c2ccccc2)c(-c2ccccc2)nc1-c1ccccc1,-89*
COc1cc(C(=O)N2C(c3cccnc3)=NC3CCCCC32)cc(OC)c1OC (stereo unspecified),-8
COc1ccc(-c2nc3c(s2)CN(S(=O)(=O)c2ccc(C)cc2)CC3)cc1,-76*
O=C(NCCCc1ccccc1)c1nc(Nc2ccccc2)c2ccccc2n1,-46
Cc1ccc(Nc2cc(C)nc3c(C)cccc23)cc1,-59
Cc1ccc2c(c1)c1nc3ccccc3nc1n2C,-63
CCC(C)N(Cc1ccncc1)Cc1ccc2c(C)cc(=O)oc2c1 (stereo unspecified),4
Cc1nc2c(-c3cnc(N)nc3)nc(N3CCOCC3)nc2n1C(C)C,-19
Oc1ccc(Cl)c2cccnc12,12
CC(NC(=O)Cc1ccccn1)c1cnn(-c2ccccc2F)c1 (stereo unspecified),6
N#Cc1ccc(-c2ccc(C3[C@@H]4CN(C(=O)C5CCCCC5)C[C@H]3N4)cc2)cc1 (stereo partly specified),-46
CNc1cc(C2CCN(S(=O)(=O)c3ccc(OC)cc3)CC2)nc(-c2cccnc2)n1,-11
O=C1N(CC2CC2)CCC12CCN(Cc1nccs1)CC2,11
Cc1ccc(C)c(C(NC(=O)c2cc(C)nc(N)n2)c2cccnc2)c1 (stereo unspecified),-8
CCOc1ccc(CNC(=O)Cn2ncc3c(N4CCCC4)ncnc32)cc1OCC,-4
CCOc1ccc(-c2nc3c(s2)CN(S(=O)(=O)c2cc(C)cc(C)c2)CC3)cc1,-95*
CC(C)Oc1ccc(C(=O)NCCc2csc(-c3cccc(F)c3)n2)cc1,36
Cc1ccc(C2c3[nH]c4ccccc4c3CCN2C(=O)c2ccc(N(C)C)cc2)cc1 (stereo unspecified),-119*
Cc1ccc(S(=O)(=O)N(C)c2cncc(C(=O)N3CCC(Cc4ccccc4)CC3)c2)cc1,-96*
CCOc1ccc(-c2nc3c(s2)CN(C(=O)Nc2ccc(C)c(C)c2)CC3)cc1,-106*
Cc1cc(C)nc(CN2C[C@H]3OC(=O)N(CCCN4CCOCC4)[C@H]3C2)n1,7
CCCC#Cc1ccc2c(c1)O[C@H](CN(C)Cc1ccccn1)[C@H](C)CN([C@@H](C)CO)S2(=O)=O,-94*
SMILES,Tg IFNy HTS
O=C(NCCc1csc(-c2cccc(F)c2)n1)C1CC1,-2
C[C@H]1CCCCO[C@@H](CN(C)Cc2ccncc2)[C@@H](C)CN([C@@H](C)CO)C(=O)c2cc(NS(=O)(=O)c3ccc(Cl)cc3)ccc2O1,-65
Cc1cccc(NC(=O)C(=O)NCCc2csc(-c3cccc(F)c3)n2)c1,-87*
COc1cccc(NC(=O)Nc2ccc3c(c2)C(=O)N(C)C[C@@H](OC)[C@@H](C)CN[C@H](C)CO3)c1,-26
COc1cccc(-c2ccn(CC(=O)O)n2)c1,-12
CC1CCN(c2ncnc3c2cnn3CC(=O)NCc2ccccc2)CC1,-101*
Cc1nc(-c2cccc(F)c2)sc1CCNC(=O)C(=O)Nc1ccc2c(c1)OCO2,-98*
CCS(=O)(=O)N1CCN(C(=O)c2nn(C)c3c2CCCC3)CC1,5
CC(C)Nc1ncnc2c1cnn2-c1ccc(Cl)cc1,-73*
CN(C)C(=O)N1CCn2cc(CNC(=O)c3cccn3C)nc2C1,-1
Cc1oc(-c2ccc(NC(=O)c3ccccc3F)cc2)nc1Cn1cccn1,-59
CCCN1C(=O)CCc2cc(NC(=O)c3cccc(C#N)c3)ccc21,-17
Cc1ccc2c(c1)-c1ccccc1S(=O)(=O)N2CC(=O)NC(C)C,-3
Cc1cnc(CNC(=O)c2nc(-c3cn(C(C)C)cn3)n3ccccc23)cn1,-1
CCc1ccc(Nc2nc(C(=O)NCc3cccc(OC)c3)nc3ccccc23)cc1,-72*
CC(C)n1cnc(C2CN(C(=O)c3ccccn3)c3ccc(C(=O)N4CCCCC4)cc32)n1 (stereo unspecified),-6
COc1ccc(NC2CCCN(C(=O)Cc3c[nH]c4ccccc34)C2)cc1 (stereo unspecified),-2
CO[C@@H]1CC[C@H]2CCN(C)C(=O)[C@H](C)N(C)C(=O)c3cccc(C#N)c3OC[C@H]1O2,8
CCOc1ccc(CCNC(=O)c2nc(N3CCCC3)c3ccccc3n2)cc1OCC,-63
COc1ccc(-c2nc(NCC3CCN(Cc4ccccc4Cl)CC3)c3ccccc3n2)cc1,-88
